PubChem BioAssay
The source made the active and inactive calls.

Columns and labels:
[1] = binders of probe aFSTL3 on microarray, primary screen, stem cell growth factor project, biochemical, small-molecule microarray, fluorescence 635/667 (AID 1064); settings: higher = more signal;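 further: measures binding of the biotinylated anti-FSTL3 antibody to printed compounds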
[2] = binders from COS7 lysate, DM2A8 probe, primary screen, torsin A project, cell lysate, small-molecule microarray, fluorescence 635/667 (AID 1065); settings: higher = more signal, COS7 lysate expressing mutant human TOR1A
[3] = binders of probe aFGF2 on microarray, primary screen, stem cell growth factor project, biochemical, small-molecule microarray, fluorescence 635/667 (AID 1067); settings: higher = more signal;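 further: measures binding of biotinylated aFGF2 protein to printed compounds on slides; z-score merges feature fluorescence and signal-to-noise across triplicate slides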
[4] = binders of probe aFGF10 on microarray, primary screen, stem cell growth factor project, biochemical, small-molecule microarray, fluorescence 635/667 (AID 1071); settings: higher = more signal;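 further: score merges 667 nm spot intensity and signal to noise from triplicate slides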
[5] = target: Neurogenic locus notch homolog protein 2 (Homo sapiens) (UniProt Q04721); assay: Notch2 binders on small-molecule microarrays, primary screen, biochemical, small-molecule microarray, 635 nm fluorescence, stem cell growth factors (AID 1073); settings: Notch2 binding, higher = more signal
Sequence of Neurogenic locus notch homolog protein 2 (Homo sapiens) (Q04721 whole entry, looked up, canonical isoform): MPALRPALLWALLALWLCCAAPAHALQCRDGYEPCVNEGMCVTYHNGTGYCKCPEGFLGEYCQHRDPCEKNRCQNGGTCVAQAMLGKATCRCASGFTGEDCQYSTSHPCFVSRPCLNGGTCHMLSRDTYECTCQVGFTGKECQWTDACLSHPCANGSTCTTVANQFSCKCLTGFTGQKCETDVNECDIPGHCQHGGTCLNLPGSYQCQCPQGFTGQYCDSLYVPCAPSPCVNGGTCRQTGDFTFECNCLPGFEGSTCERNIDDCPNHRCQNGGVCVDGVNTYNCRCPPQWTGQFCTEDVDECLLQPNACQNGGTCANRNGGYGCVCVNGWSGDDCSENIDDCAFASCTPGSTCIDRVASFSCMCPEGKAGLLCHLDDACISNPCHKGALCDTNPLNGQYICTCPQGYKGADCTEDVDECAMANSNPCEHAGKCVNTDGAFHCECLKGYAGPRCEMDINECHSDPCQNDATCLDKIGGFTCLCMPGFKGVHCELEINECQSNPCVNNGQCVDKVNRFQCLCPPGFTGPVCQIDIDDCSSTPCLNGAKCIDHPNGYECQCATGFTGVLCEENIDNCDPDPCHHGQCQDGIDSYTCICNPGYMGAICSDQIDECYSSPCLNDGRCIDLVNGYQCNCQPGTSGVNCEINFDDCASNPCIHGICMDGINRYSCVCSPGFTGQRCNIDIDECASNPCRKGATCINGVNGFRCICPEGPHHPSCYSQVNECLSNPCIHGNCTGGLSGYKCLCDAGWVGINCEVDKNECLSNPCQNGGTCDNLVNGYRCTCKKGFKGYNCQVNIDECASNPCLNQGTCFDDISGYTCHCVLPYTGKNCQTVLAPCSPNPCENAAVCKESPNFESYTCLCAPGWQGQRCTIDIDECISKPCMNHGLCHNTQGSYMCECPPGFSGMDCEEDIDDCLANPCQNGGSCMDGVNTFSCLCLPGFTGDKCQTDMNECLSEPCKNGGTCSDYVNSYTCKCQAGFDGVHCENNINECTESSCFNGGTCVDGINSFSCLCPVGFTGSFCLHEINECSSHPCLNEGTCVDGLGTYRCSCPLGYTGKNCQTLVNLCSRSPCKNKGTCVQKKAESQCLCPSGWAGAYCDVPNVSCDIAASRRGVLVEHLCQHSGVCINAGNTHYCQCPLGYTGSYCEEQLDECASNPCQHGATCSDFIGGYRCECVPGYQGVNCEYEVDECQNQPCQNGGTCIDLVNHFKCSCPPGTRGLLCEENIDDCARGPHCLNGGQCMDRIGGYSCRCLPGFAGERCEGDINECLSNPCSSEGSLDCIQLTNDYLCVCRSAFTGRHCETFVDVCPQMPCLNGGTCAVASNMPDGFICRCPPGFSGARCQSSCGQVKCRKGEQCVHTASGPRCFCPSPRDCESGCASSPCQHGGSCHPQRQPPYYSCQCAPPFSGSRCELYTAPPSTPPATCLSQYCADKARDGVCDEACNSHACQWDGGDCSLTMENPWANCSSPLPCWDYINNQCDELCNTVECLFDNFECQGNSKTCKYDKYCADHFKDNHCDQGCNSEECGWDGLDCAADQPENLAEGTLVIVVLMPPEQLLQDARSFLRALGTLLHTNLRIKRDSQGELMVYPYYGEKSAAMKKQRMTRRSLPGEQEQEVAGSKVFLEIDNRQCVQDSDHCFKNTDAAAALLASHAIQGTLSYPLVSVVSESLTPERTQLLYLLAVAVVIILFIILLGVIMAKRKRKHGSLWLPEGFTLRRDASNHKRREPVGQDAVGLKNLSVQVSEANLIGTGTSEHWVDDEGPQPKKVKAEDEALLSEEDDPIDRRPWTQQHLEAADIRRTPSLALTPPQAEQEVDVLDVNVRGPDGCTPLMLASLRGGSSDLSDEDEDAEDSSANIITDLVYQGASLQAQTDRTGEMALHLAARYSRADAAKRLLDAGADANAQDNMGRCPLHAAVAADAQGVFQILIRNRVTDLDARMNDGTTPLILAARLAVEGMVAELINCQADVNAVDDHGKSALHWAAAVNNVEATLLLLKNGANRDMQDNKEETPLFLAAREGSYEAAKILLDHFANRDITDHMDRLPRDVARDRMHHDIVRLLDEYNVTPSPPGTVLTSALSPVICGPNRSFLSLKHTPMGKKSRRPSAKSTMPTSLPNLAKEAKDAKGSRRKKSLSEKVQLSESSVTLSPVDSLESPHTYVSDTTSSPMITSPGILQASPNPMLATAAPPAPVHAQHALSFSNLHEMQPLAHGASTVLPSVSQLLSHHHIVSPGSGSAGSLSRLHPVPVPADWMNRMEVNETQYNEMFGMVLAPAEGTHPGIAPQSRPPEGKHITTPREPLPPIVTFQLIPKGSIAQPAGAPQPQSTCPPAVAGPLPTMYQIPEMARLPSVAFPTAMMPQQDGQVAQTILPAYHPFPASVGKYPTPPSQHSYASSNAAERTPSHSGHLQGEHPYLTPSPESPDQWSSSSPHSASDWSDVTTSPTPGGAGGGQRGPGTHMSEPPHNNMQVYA

[6] = target: Pro-neuregulin-1, membrane-bound isoform (Homo sapiens) (UniProt Q02297); assay: NRG1 binders on small-molecule microarrays, primary screen, psychiatric disease protein project, biochemical, small-molecule microarray, fluorescence 635/667 (AID 1075); settings: NRG1 binding, 635 nm fluorescence, higher = more signal;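 further: score combines 667 nm spot fluorescence with signal to noise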
Sequence of Pro-neuregulin-1, membrane-bound isoform (Homo sapiens) (Q02297 whole entry, looked up, the tested form may be a part, canonical isoform): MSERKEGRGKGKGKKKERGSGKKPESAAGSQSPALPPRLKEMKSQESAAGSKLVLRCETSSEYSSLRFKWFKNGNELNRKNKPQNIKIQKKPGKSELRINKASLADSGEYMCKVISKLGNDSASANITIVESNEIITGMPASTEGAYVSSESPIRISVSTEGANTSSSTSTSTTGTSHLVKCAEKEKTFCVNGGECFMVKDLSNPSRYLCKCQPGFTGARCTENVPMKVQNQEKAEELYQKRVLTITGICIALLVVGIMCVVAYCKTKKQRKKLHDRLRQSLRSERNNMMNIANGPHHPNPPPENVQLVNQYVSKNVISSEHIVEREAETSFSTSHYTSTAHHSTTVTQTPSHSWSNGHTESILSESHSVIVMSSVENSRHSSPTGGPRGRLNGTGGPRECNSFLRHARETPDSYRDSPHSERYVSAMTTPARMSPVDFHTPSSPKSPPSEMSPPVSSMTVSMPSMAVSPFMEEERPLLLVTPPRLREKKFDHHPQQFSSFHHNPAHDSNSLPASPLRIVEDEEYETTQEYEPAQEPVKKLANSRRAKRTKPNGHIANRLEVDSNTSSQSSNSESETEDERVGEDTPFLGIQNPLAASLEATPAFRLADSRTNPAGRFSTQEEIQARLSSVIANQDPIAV

[7] = system: Neuregulin-1 EGF-like domain; assay: binders of neuregulin-1 EGF-like domain, primary screen, biochemical, small-molecule microarray, 635 nm fluorescence (AID 1081); settings: small-molecule microarray binding, higher = more signal;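 further: binding of the protein to compounds printed on small-molecule microarray slides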
[8] = FRG1 promoter luciferase signal modulators, primary screen, FRG1 inhibition for FSHD, cell-based, C2C12 myotubes, firefly/Renilla luciferase, luminescence (AID 1084); settings: higher = more signal, called active from +8 up or from −8 down
[9] = binders of probe aFST on microarray, primary screen, stem cell growth factor project, biochemical, small-molecule microarray, fluorescence 635/667 (AID 1086); settings: higher = more signal;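 further: score merges 667 nm fluorescence with signal-to-noise of each printed compound spot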
[10] = binders of probe aHhip on microarray, primary screen, stem cell growth factor project, biochemical, small-molecule microarray, fluorescence 635/667 (AID 1087); settings: higher = more signal;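 further: score merges spot fluorescence at 667nm with spot signal to noise ratio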
[11] = system: PRMT1 (protein arginine N-methyltransferase 1); assay: PRMT1 binders on small-molecule microarrays, primary screen, biochemical, small-molecule microarray, 635 nm fluorescence (AID 1088); settings: small-molecule microarray binding, higher = more signal;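 further: binding of Prmt1 protein to compounds spotted on small-molecule microarray slides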
[12] = yeast growth modulation, basal conditions, primary screen, YJM789 clinical isolate, OD600, 24 h (AID 1089);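 further: growth of clinical yeast isolate S. cerevisiae YJM 789 seeded 1000 cells per well; test concentration not given here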; settings: S. cerevisiae YJM789 growth, higher = more signal, called active from +8 up or from −8 down
[13] = fission yeast growth modulation, primary screen, strain 972, OD600, 24 h, no modulator (AID 1090);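 further: basal condition with compound alone and no growth modifier present; test concentration not given here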; settings: S. pombe 972 growth, higher = more signal, called active from +8 up or from −8 down
[14] = S. cerevisiae growth modulation with rapamycin, primary screen, strain BY4716, OD600, 96 h (AID 1091); settings: higher = more signal, called active from +8 up or from −8 down; further: test concentration not given here
[15] = target: Torsin-1A-interacting protein 2 (Homo sapiens) (UniProt Q8NFQ8); assay: LULL1 binders on small-molecule microarray, primary screen, cell lysate, human LULL1 lysate, 635/667 nm fluorescence (AID 1092); settings: hLULL1 lysate binding, 635 nm fluorescence, higher = more signal;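 further: probe is lysate of COS7 cells overexpressing human LULL1; score merges per-feature 667 nm fluorescence with signal-to-noise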
Sequence of Torsin-1A-interacting protein 2 (Homo sapiens) (Q8NFQ8 whole entry, looked up): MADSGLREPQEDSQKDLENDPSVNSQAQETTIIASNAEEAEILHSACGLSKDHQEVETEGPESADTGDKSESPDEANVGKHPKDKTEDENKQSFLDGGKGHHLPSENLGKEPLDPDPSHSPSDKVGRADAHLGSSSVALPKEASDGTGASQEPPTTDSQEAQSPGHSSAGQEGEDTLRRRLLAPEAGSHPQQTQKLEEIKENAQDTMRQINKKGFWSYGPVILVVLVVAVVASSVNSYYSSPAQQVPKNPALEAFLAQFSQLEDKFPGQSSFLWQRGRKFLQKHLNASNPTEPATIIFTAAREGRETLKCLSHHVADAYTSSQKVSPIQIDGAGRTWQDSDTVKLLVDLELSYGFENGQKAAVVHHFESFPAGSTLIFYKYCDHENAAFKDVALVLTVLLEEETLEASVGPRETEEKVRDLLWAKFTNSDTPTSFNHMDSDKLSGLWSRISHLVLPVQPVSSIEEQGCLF

[16] = E. coli growth modulation, two-sided OD650, primary screen, E. coli filamentation project, strain DRC41, 24 h (AID 1093); settings: OD650, 24 h, higher = more signal, called active from +8 up or from −8 down;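 further: MC1000 strain lacking acrAB efflux and sulA so SOS filamentation is blocked; test concentration not given here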
[17] = small-molecule microarray binders of probe aLefty2, primary screen, biochemical, biotinylated probe, 635/667 nm fluorescence (AID 1094); settings: higher = more signal;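 further: score merges spot fluorescence near 667 nm with spot signal-to-noise ratio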
[18] = system: Noggin (protein binding on small-molecule microarray); assay: Noggin binders on small-molecule microarray, primary screen, biochemical, 635/667 nm fluorescence (AID 1095); settings: 635 nm fluorescence, higher = more signal;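 further: score merges 667 nm feature fluorescence with signal to noise over triplicate slides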
[19] = target: Neurogenic locus notch homolog protein 3 (Homo sapiens) (UniProt Q9UM47); assay: NOTCH3 binders on small-molecule microarray, primary screen, biochemical, 635/667 nm fluorescence (AID 1096); settings: NOTCH3 binding, 635 nm fluorescence, higher = more signal
[20] = small-molecule microarray binders of probe aEGFR, primary screen, biochemical, biotinylated probe, 635/667 nm fluorescence (AID 1097); settings: higher = more signal;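 further: probe is a biotinylated anti-EGFR antibody binding compounds printed on slides; score combines fluorescence near 667 nm and signal to noise of each spot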

C#CCCCON=C1[C@H]2CCn3c(=O)n([C@@H](CC)c4ccccc4)c(=O)n3[C@H]2[C@H](O)[C@@H]2O[C@H]12
composite z-score [1]: -0.409
composite z-score [2]: 0.152
composite z-score [3]: 0.0047
composite z-score [4]: 0.353
composite z-score [5]: 0.148
composite z-score [6]: 0.24
composite z-score [7]: 0.322
z-score [8]: 0.456 (inactive)
composite z-score [9]: -0.0356
composite z-score [10]: -0.261
composite z-score [11]: -0.142
z-score [12]: -0.455 (inactive)
z-score [13]: -1.1 (inactive)
z-score [14]: -0.533 (inactive)
composite z-score [15]: 0.883
z-score [16]: -0.647 (inactive)
composite z-score [17]: -0.114
composite z-score [18]: 1.05
composite z-score [19]: 0.226
composite z-score [20]: -0.042

CC1(C)O[C@H]2O[C@H]([C@H](O)CON=C3[C@H]4CCn5c(=O)n(-c6ccccc6)c(=O)n5[C@H]4[C@H](O)[C@@H]4O[C@H]34)[C@H](O)[C@H]2O1
composite z-score [1]: -0.278
composite z-score [2]: 0.0391
composite z-score [3]: -0.154
composite z-score [4]: 0.157
composite z-score [5]: 0.0872
composite z-score [6]: 0.762
composite z-score [7]: -0.431
z-score [8]: -0.027 (inactive)
composite z-score [9]: -0.081
composite z-score [10]: -0.0994
composite z-score [11]: -0.626
z-score [12]: -0.638 (inactive)
z-score [13]: -0.347 (inactive)
z-score [14]: -0.215 (inactive)
composite z-score [15]: -0.122
z-score [16]: 0.321 (inactive)
composite z-score [17]: -0.212
composite z-score [18]: 0.426
composite z-score [19]: -0.412
composite z-score [20]: -0.219

CCOC(=O)CCN1C(=O)[C@H]2[C@H]3[C@H](O)[C@H](O)CC(=NNC(=O)OCC)[C@H]3CC[C@H]2C1=O
composite z-score [1]: -0.264
composite z-score [2]: 0.345
composite z-score [3]: -0.162
composite z-score [4]: -0.188
composite z-score [5]: -0.752
composite z-score [6]: 0.189
composite z-score [7]: 0.54
z-score [8]: 0.115 (inactive)
composite z-score [9]: 0.0166
composite z-score [10]: -0.0237
composite z-score [11]: 0.0158
z-score [12]: 0.654 (inactive)
z-score [13]: -1.45 (inactive)
z-score [14]: 0.305 (inactive)
composite z-score [15]: 0.0756
z-score [16]: -0.637 (inactive)
composite z-score [17]: -0.139
composite z-score [18]: 0.412
composite z-score [19]: -0.818
composite z-score [20]: -0.12

CO[C@@H]1COC(=O)[C@H](CCSC)NC(=O)CC=C[C@@H](C)COC(=O)[C@@H]2CCCN2C(=O)CC=C[C@H]1C
composite z-score [1]: -0.313
composite z-score [2]: 2.62
composite z-score [3]: -0.0659
composite z-score [4]: 0.571
composite z-score [5]: 0.84
composite z-score [6]: -0.483
composite z-score [7]: 0.926
z-score [8]: -0.813 (inactive)
composite z-score [9]: 0.16
composite z-score [10]: -0.0618
composite z-score [11]: 0.888
z-score [12]: -0.0153 (inactive)
z-score [13]: -1.33 (inactive)
z-score [14]: -0.495 (inactive)
composite z-score [15]: -0.389
z-score [16]: -0.135 (inactive)
composite z-score [17]: -0.261
composite z-score [18]: 0.862
composite z-score [19]: 0.468
composite z-score [20]: -0.0675

CCc1cc2c(nc1CC)CCN(CCC(C)=NOCC[C@@H]1C=C[C@H](OC(C)=O)[C@@H](COC(C)=O)O1)C2
composite z-score [1]: 0.325
composite z-score [2]: 1.66
composite z-score [3]: -0.103
composite z-score [4]: -0.213
composite z-score [5]: -0.0544
composite z-score [6]: -0.0974
composite z-score [7]: 0.545
z-score [8]: 0.485 (inactive)
composite z-score [9]: 0.851
composite z-score [10]: 0.0722
composite z-score [11]: 1.54
z-score [12]: -0.391 (inactive)
z-score [13]: 0.591 (inactive)
z-score [14]: 0.521 (inactive)
composite z-score [15]: 0.796
z-score [16]: 0.956 (inactive)
composite z-score [17]: 0.251
composite z-score [18]: 1.21
composite z-score [19]: 0.546
composite z-score [20]: 0.0579
